The results in this text go back to paper PMC7862700, “An all-to-all approach to the identification of sequence-specific readers for epigenetic DNA modifications on cytosine”.

Common to all, as to experiment: DAPPL (digital affinity profiling via proximity ligation, sequencing); 10 mM Tris-HCl pH 7.5, 50 mM NaCl, 1 mM DTT, 4% glycerol, room temperature, 30 min; GST-TFs on glutathione beads, 16-mer random dsDNA library, 0.1% formaldehyde crosslink after washing; high values mean tight binding
The target in one assay is T1, FEV (Homo sapiens, UniProt Q99581 1-238).
T1 sequence: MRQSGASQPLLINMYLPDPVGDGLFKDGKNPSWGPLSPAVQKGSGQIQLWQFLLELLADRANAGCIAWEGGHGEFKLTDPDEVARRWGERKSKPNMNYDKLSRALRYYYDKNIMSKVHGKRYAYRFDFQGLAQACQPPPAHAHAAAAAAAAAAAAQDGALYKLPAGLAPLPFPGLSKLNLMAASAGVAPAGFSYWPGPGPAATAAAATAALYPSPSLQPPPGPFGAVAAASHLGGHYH
As to conditions: protein: recombinant; tags: N-terminal GST; dsDNA, one strand shown. In a few lines:
(§1)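 Human transcription factors were made in yeast as GST fusions, captured on glutathione beads and barcoded with DNA. With a tag-only sample included, the pool was incubated with 200 nmole of a random double-stranded 16-mer DNA library in Tris/NaCl/DTT/glycerol buffer at room temperature for 30 min, then crosslinked with 0.1% formaldehyde after washing, ligated by proximity, amplified and sequenced. For binding signal, each hexamer's read frequency for a factor is divided by its frequency for the tag-only sample.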

A further assay concerns the target ETV5 (Homo sapiens, UniProt P41161 1-510). The note with it: protein: recombinant; tags: N-terminal GST; dsDNA, one strand shown. Put shortly: as §1
In a further assay the target is HSF1 (Homo sapiens, UniProt Q00613 1-529). As to conditions: protein: recombinant; tags: N-terminal GST; chain copies: 3; dsDNA, one strand shown. In a few lines: as §1
Sequence of HSF1 (Q00613 whole entry): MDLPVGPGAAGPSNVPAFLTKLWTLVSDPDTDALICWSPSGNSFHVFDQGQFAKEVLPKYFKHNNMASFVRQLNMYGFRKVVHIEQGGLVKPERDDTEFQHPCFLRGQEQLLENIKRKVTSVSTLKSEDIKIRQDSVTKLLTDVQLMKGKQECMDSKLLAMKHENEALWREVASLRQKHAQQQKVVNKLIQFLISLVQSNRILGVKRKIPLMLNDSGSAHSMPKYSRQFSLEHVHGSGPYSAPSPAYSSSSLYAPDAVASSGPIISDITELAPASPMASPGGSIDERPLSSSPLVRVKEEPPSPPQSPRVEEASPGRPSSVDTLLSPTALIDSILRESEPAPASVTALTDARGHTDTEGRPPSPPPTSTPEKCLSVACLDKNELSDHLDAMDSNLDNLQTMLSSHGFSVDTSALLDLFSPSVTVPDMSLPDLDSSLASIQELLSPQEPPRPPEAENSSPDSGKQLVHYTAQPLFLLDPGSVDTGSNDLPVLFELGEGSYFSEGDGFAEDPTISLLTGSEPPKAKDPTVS
For the next assay, the target named is T2, SPIC (Homo sapiens, UniProt Q8N5J4 1-248).
T2 sequence: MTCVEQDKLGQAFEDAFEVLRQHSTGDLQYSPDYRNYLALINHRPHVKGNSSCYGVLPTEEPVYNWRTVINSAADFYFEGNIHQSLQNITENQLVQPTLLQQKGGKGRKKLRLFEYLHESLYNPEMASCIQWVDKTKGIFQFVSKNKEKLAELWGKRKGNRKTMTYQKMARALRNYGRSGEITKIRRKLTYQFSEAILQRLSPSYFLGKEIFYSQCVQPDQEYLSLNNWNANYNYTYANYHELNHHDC
The note with it: protein: recombinant; tags: N-terminal GST; dsDNA, one strand shown. Put shortly:
as §1

A further assay concerns the target ELF4 (Homo sapiens, UniProt Q99607 1-663). The note with it: protein: recombinant; tags: N-terminal GST; dsDNA, one strand shown. In a few lines:
as §1

For a further assay, the target named is T3, ELK4 (Homo sapiens, UniProt P28324-2 1-405).
T3 sequence: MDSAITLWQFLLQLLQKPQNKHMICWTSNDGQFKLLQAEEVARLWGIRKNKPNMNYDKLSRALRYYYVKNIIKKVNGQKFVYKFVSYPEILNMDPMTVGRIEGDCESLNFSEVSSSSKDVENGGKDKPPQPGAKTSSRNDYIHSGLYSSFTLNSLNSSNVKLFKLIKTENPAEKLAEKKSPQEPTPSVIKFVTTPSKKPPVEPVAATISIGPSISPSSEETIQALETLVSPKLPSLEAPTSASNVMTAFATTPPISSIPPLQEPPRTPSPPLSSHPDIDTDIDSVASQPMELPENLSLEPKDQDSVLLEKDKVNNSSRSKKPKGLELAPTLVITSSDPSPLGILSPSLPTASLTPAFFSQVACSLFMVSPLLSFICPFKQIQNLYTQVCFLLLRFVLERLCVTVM
As to conditions: protein: recombinant; tags: N-terminal GST; dsDNA, one strand shown. In a few lines: as §1

The target in the next assay is T4, ETV2 (Homo sapiens, UniProt O00321 1-342).
T4 sequence: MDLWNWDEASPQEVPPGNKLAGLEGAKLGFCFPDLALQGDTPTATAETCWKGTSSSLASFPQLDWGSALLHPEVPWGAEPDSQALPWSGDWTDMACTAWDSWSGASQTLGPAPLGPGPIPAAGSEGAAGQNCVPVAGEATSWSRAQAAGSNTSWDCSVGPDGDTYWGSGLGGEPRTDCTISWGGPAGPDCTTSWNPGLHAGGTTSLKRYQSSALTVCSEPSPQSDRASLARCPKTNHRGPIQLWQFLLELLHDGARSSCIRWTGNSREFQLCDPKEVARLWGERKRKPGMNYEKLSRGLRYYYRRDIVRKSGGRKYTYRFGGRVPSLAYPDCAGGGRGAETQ
The note with it: protein: recombinant; tags: N-terminal GST; dsDNA, one strand shown. Put shortly:
as §1

Another assay addresses T5, ELF3 (Homo sapiens, UniProt P78545 1-371).
T5 sequence: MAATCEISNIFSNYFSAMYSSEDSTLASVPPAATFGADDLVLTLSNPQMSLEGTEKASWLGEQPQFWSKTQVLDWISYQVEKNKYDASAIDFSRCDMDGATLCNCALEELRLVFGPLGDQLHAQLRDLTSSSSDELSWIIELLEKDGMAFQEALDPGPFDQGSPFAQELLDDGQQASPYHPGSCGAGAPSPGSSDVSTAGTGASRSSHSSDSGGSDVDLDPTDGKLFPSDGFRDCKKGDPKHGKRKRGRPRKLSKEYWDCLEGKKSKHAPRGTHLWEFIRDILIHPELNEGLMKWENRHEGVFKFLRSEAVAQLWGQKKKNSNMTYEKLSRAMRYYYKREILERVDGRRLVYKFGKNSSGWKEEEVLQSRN
As to conditions: protein: recombinant; tags: N-terminal GST; dsDNA, one strand shown. In a few lines:
as §1

A further assay addresses CRX (Homo sapiens, UniProt O43186 1-299). As to conditions: protein: recombinant; tags: N-terminal GST; dsDNA, one strand shown. Put shortly:
as §1

A further assay has as its target ETV1 (Homo sapiens, UniProt P50549 1-477). The note with it: protein: recombinant; tags: N-terminal GST; dsDNA, one strand shown. In a few lines:
as §1

In the next assay the target is T6, ERF (Homo sapiens, UniProt P50548 1-548).
T6 sequence: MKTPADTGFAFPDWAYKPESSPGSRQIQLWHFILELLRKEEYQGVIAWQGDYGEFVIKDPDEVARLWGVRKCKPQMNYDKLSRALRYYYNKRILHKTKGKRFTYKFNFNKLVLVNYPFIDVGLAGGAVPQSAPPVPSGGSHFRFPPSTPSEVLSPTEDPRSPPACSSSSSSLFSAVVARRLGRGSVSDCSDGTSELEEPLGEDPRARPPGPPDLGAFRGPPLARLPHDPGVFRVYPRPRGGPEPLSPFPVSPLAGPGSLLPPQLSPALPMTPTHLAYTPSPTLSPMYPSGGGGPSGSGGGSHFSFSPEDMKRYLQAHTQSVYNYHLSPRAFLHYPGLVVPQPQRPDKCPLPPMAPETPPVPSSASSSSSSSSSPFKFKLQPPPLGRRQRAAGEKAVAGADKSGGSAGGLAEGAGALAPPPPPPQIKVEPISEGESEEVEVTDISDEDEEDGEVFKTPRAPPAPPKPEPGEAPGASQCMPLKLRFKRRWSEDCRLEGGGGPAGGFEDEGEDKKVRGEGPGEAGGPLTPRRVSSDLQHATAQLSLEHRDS
The note with it: protein: recombinant; tags: N-terminal GST; dsDNA, one strand shown. Put shortly: as §1

The target in another assay is T7, ETV3L (Homo sapiens, UniProt Q6ZN32 1-361).
T7 sequence: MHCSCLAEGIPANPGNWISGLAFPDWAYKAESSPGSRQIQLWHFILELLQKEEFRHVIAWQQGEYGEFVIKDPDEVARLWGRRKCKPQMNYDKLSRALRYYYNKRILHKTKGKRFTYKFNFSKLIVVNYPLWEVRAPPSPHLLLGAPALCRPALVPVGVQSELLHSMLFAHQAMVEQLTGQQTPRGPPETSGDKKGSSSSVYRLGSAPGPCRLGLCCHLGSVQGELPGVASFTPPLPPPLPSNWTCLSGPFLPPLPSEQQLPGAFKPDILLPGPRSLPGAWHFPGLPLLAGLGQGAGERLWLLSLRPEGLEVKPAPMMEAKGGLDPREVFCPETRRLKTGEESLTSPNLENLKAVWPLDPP
As to conditions: protein: recombinant; tags: N-terminal GST; dsDNA, one strand shown. In a few lines:
as §1

A further assay addresses T8, ETS2 (Homo sapiens, UniProt P15036 1-469).
T8 sequence: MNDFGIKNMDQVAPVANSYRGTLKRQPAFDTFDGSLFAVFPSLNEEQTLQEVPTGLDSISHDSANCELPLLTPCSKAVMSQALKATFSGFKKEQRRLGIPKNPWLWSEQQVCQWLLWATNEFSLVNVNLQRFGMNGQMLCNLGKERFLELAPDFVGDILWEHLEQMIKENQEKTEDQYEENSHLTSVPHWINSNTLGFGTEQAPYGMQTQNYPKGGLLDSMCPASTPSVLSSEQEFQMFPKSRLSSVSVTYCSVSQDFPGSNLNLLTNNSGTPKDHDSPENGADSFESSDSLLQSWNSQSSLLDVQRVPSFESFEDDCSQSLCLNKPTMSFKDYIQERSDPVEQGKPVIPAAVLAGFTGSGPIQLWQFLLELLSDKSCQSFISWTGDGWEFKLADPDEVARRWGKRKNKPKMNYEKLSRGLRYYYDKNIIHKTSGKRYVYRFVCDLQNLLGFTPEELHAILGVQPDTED
The note with it: protein: recombinant; tags: N-terminal GST; dsDNA, one strand shown. In a few lines: as §1

The next assay concerns the target T9, SPDEF (Homo sapiens, UniProt O95238 1-335).
T9 sequence: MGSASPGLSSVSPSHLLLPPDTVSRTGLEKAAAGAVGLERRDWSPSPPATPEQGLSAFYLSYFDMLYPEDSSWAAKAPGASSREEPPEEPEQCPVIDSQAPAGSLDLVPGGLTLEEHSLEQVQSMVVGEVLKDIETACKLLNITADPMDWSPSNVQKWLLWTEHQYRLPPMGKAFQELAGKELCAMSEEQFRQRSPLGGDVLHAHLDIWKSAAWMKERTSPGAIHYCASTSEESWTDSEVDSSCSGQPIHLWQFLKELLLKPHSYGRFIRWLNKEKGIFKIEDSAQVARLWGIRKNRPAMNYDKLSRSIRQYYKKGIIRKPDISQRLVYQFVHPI
The note with it: protein: recombinant; tags: N-terminal GST; dsDNA, one strand shown. Put shortly: as §1

A further assay has as its target T10, ETV7 (Homo sapiens, UniProt Q9Y603 1-341).
T10 sequence: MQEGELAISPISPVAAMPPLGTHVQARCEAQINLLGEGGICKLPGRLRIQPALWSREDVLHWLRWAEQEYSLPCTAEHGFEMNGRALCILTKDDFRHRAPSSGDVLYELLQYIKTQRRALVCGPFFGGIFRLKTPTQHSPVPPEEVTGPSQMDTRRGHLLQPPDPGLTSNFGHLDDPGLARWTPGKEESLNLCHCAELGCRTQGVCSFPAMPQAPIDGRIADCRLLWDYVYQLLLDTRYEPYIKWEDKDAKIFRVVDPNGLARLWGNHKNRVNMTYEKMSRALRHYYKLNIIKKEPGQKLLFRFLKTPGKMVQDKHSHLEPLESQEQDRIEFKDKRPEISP
The note with it: protein: recombinant; tags: N-terminal GST; dsDNA, one strand shown. In a few lines: as §1

The target in another assay is T11, ELF5 (Homo sapiens, UniProt Q9UKW6-2 1-255).
T11 sequence: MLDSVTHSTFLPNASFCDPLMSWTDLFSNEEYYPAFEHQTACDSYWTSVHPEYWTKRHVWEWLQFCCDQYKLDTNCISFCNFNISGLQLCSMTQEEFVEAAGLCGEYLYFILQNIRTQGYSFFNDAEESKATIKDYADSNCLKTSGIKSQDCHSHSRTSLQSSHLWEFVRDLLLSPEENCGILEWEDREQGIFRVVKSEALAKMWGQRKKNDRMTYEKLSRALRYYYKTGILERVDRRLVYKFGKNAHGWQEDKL
As to conditions: protein: recombinant; tags: N-terminal GST; dsDNA, one strand shown. Put shortly: as §1

A further assay has as its target T12, ETV3 (Homo sapiens, UniProt P41162-2 1-143).
T12 sequence: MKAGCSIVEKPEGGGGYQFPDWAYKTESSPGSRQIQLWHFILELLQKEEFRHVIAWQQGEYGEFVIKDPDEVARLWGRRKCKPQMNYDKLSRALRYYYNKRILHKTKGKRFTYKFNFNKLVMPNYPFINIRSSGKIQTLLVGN
As to conditions: protein: recombinant; tags: N-terminal GST; dsDNA, one strand shown. Put shortly:
as §1

The next assay addresses ETV6 (Homo sapiens, UniProt P41212 1-452). As to conditions: protein: recombinant; tags: N-terminal GST; dsDNA, one strand shown. Put shortly: as §1

Sequence of ETV1 (P50549 whole entry): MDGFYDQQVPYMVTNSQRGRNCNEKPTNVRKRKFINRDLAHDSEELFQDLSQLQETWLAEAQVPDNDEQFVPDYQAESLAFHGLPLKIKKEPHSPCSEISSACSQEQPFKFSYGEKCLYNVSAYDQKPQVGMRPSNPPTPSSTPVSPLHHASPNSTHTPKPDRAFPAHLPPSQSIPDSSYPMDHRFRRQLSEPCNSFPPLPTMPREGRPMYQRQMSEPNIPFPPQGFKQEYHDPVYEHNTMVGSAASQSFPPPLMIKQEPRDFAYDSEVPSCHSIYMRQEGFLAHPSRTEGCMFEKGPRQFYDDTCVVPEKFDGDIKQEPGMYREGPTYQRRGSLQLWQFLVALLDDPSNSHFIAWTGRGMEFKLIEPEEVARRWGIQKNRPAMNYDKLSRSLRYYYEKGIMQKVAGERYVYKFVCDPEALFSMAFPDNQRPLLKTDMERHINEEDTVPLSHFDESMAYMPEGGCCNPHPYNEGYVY
Sequence of ETV6 (P41212 whole entry): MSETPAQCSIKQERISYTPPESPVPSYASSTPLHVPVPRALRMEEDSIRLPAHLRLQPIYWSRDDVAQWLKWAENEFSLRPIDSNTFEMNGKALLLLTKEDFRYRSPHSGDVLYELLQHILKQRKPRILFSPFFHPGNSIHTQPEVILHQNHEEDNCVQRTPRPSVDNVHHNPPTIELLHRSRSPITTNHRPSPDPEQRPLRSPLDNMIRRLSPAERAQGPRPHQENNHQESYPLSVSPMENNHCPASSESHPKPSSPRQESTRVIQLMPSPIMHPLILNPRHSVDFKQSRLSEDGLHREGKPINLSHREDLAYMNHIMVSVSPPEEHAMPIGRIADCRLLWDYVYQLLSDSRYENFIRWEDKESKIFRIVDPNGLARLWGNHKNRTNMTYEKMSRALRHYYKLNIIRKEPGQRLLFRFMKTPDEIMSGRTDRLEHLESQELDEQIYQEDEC
Sequence of CRX (O43186 whole entry): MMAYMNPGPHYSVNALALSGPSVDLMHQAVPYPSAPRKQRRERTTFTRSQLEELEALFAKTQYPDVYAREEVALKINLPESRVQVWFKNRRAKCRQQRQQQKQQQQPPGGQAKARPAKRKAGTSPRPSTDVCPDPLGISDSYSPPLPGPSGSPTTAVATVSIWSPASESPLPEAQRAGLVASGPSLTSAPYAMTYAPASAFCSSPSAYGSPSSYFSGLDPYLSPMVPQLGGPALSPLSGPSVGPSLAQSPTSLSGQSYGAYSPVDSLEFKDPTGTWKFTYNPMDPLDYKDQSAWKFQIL
Sequence of ELF4 (Q99607 whole entry): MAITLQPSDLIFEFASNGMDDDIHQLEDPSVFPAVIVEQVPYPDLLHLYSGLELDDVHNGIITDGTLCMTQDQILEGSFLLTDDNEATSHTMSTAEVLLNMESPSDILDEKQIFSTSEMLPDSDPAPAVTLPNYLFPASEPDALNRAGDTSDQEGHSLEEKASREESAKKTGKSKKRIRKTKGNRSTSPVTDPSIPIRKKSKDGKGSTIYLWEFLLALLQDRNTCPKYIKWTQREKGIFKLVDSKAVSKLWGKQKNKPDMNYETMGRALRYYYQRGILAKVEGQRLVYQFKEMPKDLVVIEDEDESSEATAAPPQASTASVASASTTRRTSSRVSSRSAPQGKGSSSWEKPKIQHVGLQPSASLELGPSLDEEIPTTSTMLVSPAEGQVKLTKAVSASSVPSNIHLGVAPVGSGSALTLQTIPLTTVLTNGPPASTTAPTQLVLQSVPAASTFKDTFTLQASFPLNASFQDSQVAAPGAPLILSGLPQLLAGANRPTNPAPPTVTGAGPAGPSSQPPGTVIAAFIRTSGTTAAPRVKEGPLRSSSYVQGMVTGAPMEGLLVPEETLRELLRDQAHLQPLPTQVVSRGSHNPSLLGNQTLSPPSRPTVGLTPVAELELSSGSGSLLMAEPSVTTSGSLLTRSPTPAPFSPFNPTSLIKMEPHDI
Sequence of ETV5 (P41161 whole entry): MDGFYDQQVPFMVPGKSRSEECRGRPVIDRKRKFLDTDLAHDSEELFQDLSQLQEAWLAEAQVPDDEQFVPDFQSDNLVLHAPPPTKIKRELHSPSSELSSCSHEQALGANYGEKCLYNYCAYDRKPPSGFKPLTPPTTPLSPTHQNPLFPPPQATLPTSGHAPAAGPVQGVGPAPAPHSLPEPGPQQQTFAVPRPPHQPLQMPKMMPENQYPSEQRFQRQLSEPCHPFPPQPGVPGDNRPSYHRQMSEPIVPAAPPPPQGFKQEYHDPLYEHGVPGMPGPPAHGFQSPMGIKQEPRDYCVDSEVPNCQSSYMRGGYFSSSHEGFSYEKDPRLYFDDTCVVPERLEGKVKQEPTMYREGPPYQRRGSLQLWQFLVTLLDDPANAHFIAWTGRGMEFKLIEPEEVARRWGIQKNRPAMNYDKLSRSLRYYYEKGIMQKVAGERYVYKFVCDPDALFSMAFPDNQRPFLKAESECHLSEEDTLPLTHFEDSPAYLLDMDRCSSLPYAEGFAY

In the case of TAAGAA, the binding signal with FEV is 1.05 fold enrichment (6-mer frequency, TF over GST control); with ETV5, 1.1 fold enrichment (6-mer frequency, TF over GST control); with HSF1, 1.77 fold enrichment (6-mer frequency, TF over GST control); in the assay with SPIC it was 1.21 fold enrichment (6-mer frequency, TF over GST control); with ELF4 it was 1.13 fold enrichment (6-mer frequency, TF over GST control); with ELK4, 1.09 fold enrichment (6-mer frequency, TF over GST control). Moreover, the binding signal in the assay with ETV2 was 1.2 fold enrichment (6-mer frequency, TF over GST control); in the assay with ELF3 it was 1.02 fold enrichment (6-mer frequency, TF over GST control); with CRX it was 1.96 fold enrichment (6-mer frequency, TF over GST control); in the assay with ETV1, 1.13 fold enrichment (6-mer frequency, TF over GST control); with ERF it was 1.11 fold enrichment (6-mer frequency, TF over GST control); with ETV3L, 1.09 fold enrichment (6-mer frequency, TF over GST control). The binding signal is 1.03 fold enrichment (6-mer frequency, TF over GST control) with ETS2; 1.06 fold enrichment (6-mer frequency, TF over GST control) with SPDEF; 1.12 fold enrichment (6-mer frequency, TF over GST control) in the assay with ETV7; 1.03 fold enrichment (6-mer frequency, TF over GST control) with ELF5; 1.07 fold enrichment (6-mer frequency, TF over GST control) with ETV3; 1.08 fold enrichment (6-mer frequency, TF over GST control) with ETV6.
